Data as given in PubChem BioAssay (NCATS).
Records with an inconclusive call do not appear. Calls of active or inactive are those of the source. Calls come from the whole dose curve; as a rule, active = well fitted inhibition curve with a large enough effect; inconclusive = small, poorly fitted or top-dose-only effect; inactive = flat fitted curve, though single readings scatter.

Columns and labels:
[1] = tested on: CRL-7250; experiment: Cytotoxic Profiling of Annotated Libraries Using Quantitative High-Throughput Screening (AID 1296008); settings: Five cell lines viability, CellTiter-Glo ATP luminescence, 48-72 h; max response: stronger effect = lower value
Method in brief: (§1)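 Cytotoxicity was measured as CellTiter-Glo ATP luminescence, read after 10 min at room temperature. Compound treatment of the cells lasted 48 or 72 hr at 37 degrees Celsius in a qHTS format.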

[2] = tested on: HEK293; experiment: as above; settings: Five cell lines viability, CellTiter-Glo ATP luminescence, 48-72 h; max response: stronger effect = lower value
Method in brief: as §1

[3] = tested on: HaCat; experiment: as above; settings: Five cell lines viability, CellTiter-Glo ATP luminescence, 48-72 h; max response: stronger effect = lower value
Method in brief: as §1

[4] = tested on: NIH3T3; experiment: as above; settings: Five cell lines viability, CellTiter-Glo ATP luminescence, 48-72 h; max response: stronger effect = lower value
Method in brief: as §1

[5] = tested on: HACAT; experiment: qHTS assay to identify novel small-molecules to repurpose for Merkel cell carcinoma treatment (AID 1296009); settings: MCC and control cell lines, CellTiter-Glo viability, 72 h; at 44.8 µM (top of the series) unless noted
Method in brief: (§2)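 After compound transfer in DMSO, plates were kept 72 hr at 37 degree celsius. Luminescent ATP signal from CellTiter-Glo served as viability measure, normalized against DMSO and no-cell controls.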

[6] = tested on: HEK293T; experiment: as above; settings: MCC and control cell lines, CellTiter-Glo viability, 72 h; at 44.8 µM (top of the series) unless noted
Method in brief: as §2

[7] = tested on: MCC-13; experiment: as above; settings: MCC and control cell lines, CellTiter-Glo viability, 72 h; series mostly up to 46 µM
Method in brief: as §2

[8] = tested on: MCC-26; experiment: as above; settings: MCC and control cell lines, CellTiter-Glo viability, 72 h; series mostly up to 46 µM
Method in brief: as §2

[9] = tested on: KB-3-1; experiment: Cytotoxic Profiling of Annotated Libraries Using Quantitative High-Throughput Screening (AID 1296008); settings: Five cell lines viability, CellTiter-Glo ATP luminescence, 48-72 h; max response: stronger effect = lower value
Method in brief: as §1
% is set by controls: 0 for no effect and ±100 for the full control effect.
Note: nearly all actives have a fitted effect of over 60% in size.

CC(=O)O[C@@H]1CC2C3CCc4cc(OC(=O)c5ccccc5)ccc4C3CCC2(C)[C@H]1OC(C)=O (stereo partly drawn)
inactive: max response [1] -8.96% | outcome [2] | outcome [3] | max response [4] 3.57% | outcome [5] | outcome [6] | Potency [7] | Potency [8]

CN(CC1(C)CCCO1)S(=O)(=O)c1ccc(Cl)c(S(N)(=O)=O)c1 (stereo not drawn)
inactive: max response [1] 1.85% | max response [2] -6.48% | max response [3] -20.1% | outcome [9] | Potency [7] | Potency [8]

Cc1cc(O)c(C)c(C)c1O
inactive: outcome [1] | outcome [2] | outcome [3] | outcome [4] | outcome [5] | outcome [6] | Potency [7] | Potency [8]

CCCC(=O)Nc1ccc(O)c(C(C)=O)c1
inactive: max response [1] -0.565% | outcome [2] | outcome [3] | max response [4] 3.73% | outcome [5] | outcome [6] | Potency [7] | Potency [8]

CC(CC(C#N)(c1ccccc1)C(C)C)N(C)C (stereo not drawn)
inactive: max response [1] -3.29% | outcome [2] | outcome [3] | outcome [4] | outcome [5] | outcome [6] | Potency [7] | Potency [8]

O=C(c1ccco1)N1CCNCC1
inactive: max response [1] -10.9% | outcome [2] | outcome [3] | max response [4] 4.52% | outcome [5] | outcome [6] | Potency [7] | Potency [8]

COc1ccc(/C(C)=C/C(=O)O)c(OC)c1
inactive: max response [1] 0.36% | outcome [2] | outcome [3] | outcome [4] | outcome [5] | outcome [6] | Potency [7]

O=C(O)/C=C(\CC(=O)O)C(=O)O
inactive: max response [1] 4.3% | outcome [2] | outcome [3] | outcome [4] | outcome [5] | outcome [6] | Potency [7] | Potency [8]

CN1N=C(C(N)=O)CCC1=O
inactive: outcome [1] | outcome [2] | outcome [3] | outcome [4] | outcome [5] | outcome [6] | Potency [7] | Potency [8]

Cc1ccc2ccc(Cl)cc2n1
inactive: outcome [1] | outcome [2] | outcome [3] | max response [4] 3.19% | outcome [5] | outcome [6] | Potency [7]

COC(=O)c1cc(Cl)ccc1OC
inactive: max response [1] -7.71% | outcome [2] | outcome [3] | outcome [4] | outcome [5] | outcome [6] | Potency [7]
